Results reported in PubChem BioAssay AID504652 (National Center for Advancing Translational Sciences (NCATS), 2011).
The campaign covered roughly 360,000 compounds. About 11,000 (3.1%) were called active. Cut-off read from the data, not from the text of the source: active = activity change below about -30%; inactive = the rest. The sample as a whole holds a higher share of actives than the screen did.

target: D(1A) dopamine receptor (Homo sapiens) (UniProt P21728); experiment: Antagonist of Human D 1 Dopamine Receptor: qHTS; conditions: HEK293 TREx D1 cells, calcium flux, dopamine EC80; at 10 µM; stronger effect = lower value
Sequence (P21728 whole entry, looked up): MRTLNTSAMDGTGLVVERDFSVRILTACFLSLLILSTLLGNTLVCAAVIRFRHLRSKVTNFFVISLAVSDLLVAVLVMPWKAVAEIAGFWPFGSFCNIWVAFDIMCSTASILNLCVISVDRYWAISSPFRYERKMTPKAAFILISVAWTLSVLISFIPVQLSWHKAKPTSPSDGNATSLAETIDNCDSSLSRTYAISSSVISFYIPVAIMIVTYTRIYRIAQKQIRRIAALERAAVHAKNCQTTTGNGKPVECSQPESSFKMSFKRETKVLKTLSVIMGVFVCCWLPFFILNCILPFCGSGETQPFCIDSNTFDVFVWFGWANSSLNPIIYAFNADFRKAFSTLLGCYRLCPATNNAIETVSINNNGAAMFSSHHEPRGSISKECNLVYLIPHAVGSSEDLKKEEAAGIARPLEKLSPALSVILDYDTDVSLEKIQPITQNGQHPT
Outline: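 Antagonism measured as reduced calcium response to an EC80 dopamine addition following 180 s compound pre-read; cells were inducible HEK293 Trex D1 plated overnight at 30 C, read kinetically at 1 cycle/sec.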
% is set by controls: 0 for no effect and ±100 for the full control effect.

Compound	activity change, negative = inhibition
CC(Oc1ccc(Cl)cc1Cl)C(=O)/C=C/N(C)C (stereo not given)	-37.2% (active)
O=C(Nc1cccc(Cl)c1)c1csnn1	0.926% (inactive)
O=C(Nc1ccc(F)cc1)C(=O)c1cn(CC(=O)N2CCOCC2)c2ccccc12	0.328% (inactive)
COc1ccc(OCC(=O)NCCS(=O)(=O)N2CCN(c3ccc(F)cc3)CC2)cc1	-3.53% (inactive)
CC(C)Cn1c(-c2ccc(S(=O)(=O)N3CCOCC3)cc2)csc1=Nc1cc(Cl)ccc1Cl	-0.499% (inactive)
CCn1cc(C(=O)N/N=C(/C)c2ccc(F)cc2)c(=O)c2cc(F)c(N3CCCC3)cc21	1.71% (inactive)
CCOC(=O)c1cnc2c(C)cc(C)cc2c1Nc1ccc(N2CCOCC2)cc1	15.4% (inactive)
O=C(NCCc1ccc(Cl)cc1Cl)c1cc([N+](=O)[O-])c[nH]c1=O	-1.06% (inactive)
CCc1ccccc1NC(=O)CSc1nnc(-c2ccccc2)c(-c2ccccc2)n1	6.16% (inactive)
Cc1ccccc1C(=O)Nc1cc(C)c(O)c(-c2nc3ccccc3o2)c1	5.18% (inactive)
O=[N+]([O-])c1ccccc1OCCCCN1CCCCC1	-54.3% (active)
O=C(c1ccco1)n1nc(-c2ccc(Cl)cc2)nc1NCc1ccccc1	-12.9% (inactive)
CCc1ccc(S(=O)(=O)n2ccnc2)cc1	-16.9% (inactive)
COc1cccc(COC(=O)C2CCN(S(=O)(=O)c3ccc(Cl)cc3)CC2)c1OC	-32.8% (active)
Cc1ccc(NC(=O)Nc2sc3nc4n(c(=O)c3c2C)CCC(C)CC4)c(Cl)c1 (stereo not given)	10.9% (inactive)
COc1ccc(NC(=O)NC(C)c2c(-n3cccc3)sc(C)c2C)cc1OC (stereo not given)	-6.54% (inactive)
NS(=O)(=O)c1ccc(CNC(=O)c2cccc(S(=O)(=O)N3CCc4ccccc43)c2)cc1	-4.68% (inactive)
Cn1nc(C(F)(F)F)c(-c2ccc(F)cc2)c1NC(=O)CSCC(=O)O	8.45% (inactive)
CCOc1ccccc1NC(=O)Cn1c(=O)n(Cc2ccccc2)c(=O)c2c(C)c(C(=O)N(C)C)sc21	-72.6% (active)
Cc1ccc2nc(COc3cccc(NC(=O)c4cccc(Cl)c4)c3)cc(=O)n2c1	3.14% (inactive)
Cn1c(CC(=O)NNC(=O)c2ccccc2F)nc2ccccc21	-11.4% (inactive)
CO/N=C/c1ccc(N2CCN(C(=O)c3cccc(Cl)c3)CC2)c([N+](=O)[O-])c1	-27.5% (inactive)
COc1ccc(Cl)cc1NC(=O)Cn1nc(-c2ccc(C)cc2)n(C)c1=S	-37.4% (active)
O=C(CC1NCCNC1=O)Nc1cc(Cl)cc(Cl)c1 (stereo not given)	4.63% (inactive)

Compound	activity change, negative = inhibition
COc1cc(C(CC(=O)NCCC(C)C)N2Cc3ccccc3C2=O)cc(OC)c1OC (stereo not given)	-5.18% (inactive)
COc1cccc(CNC(=O)CCc2nc(-c3ccc(C)cc3)no2)c1	-1.26% (inactive)
O=C(CN1C(=O)CCn2nc(-c3ccccc3)cc21)NCc1ccccc1	-7.67% (inactive)
COc1cccc(Cn2cc(/C=N/NC(=O)c3cc(O)cc(O)c3)c3ccccc32)c1	3.21% (inactive)
CCN(CC)CCN(C(=O)c1ccc(N2C(=O)CCC2=O)cc1)c1nc2cc3c(cc2s1)OCO3	6.3% (inactive)
COCCNC(=O)c1onc(CSc2cccc(C)c2)c1C(=O)O	2.03% (inactive)
O=C(Nc1nnc(C2CC2)s1)c1ccccn1	-8.58% (inactive)
O=C(CNC(=O)c1ccccc1)OC(C(=O)Nc1cc([N+](=O)[O-])ccc1F)c1ccccc1 (stereo not given)	4.21% (inactive)
COc1ccc(C(=O)NCCc2ccc(S(N)(=O)=O)cc2)cc1OC	-31% (active)
N#C/C(=C\c1cccnc1)C(=O)Nc1ccc(SC(F)F)cc1	-35.7% (active)
CCc1ccc(NC(=O)CC2C(=O)NCCN2C(=S)Nc2ccccc2)cc1 (stereo not given)	-31.7% (active)
COc1ccc(-c2nc3ccc(C(=O)NCc4ccc(C)cc4)cc3nc2-c2ccc(OC)cc2)cc1	-1.2% (inactive)
Cc1ccc(Cn2ncc3c4sc(C)cc4n(C)c3c2=O)c(C)c1	7.1% (inactive)
O=C(Nc1ccc([N+](=O)[O-])cc1)C1CC12CCC2 (stereo not given)	-56.8% (active)
Cc1ccc(C)c(N2CCN(S(=O)(=O)c3ccc4c(c3)C(C(C)C)C(=O)N4)CC2)c1 (stereo not given)	-23.5% (inactive)
Cc1ccc2c(c1)N(CC(=O)NCC1CCCO1)C(=O)CO2 (stereo not given)	-13.8% (inactive)
Cc1ccc2nc(/C(C#N)=C/c3ccccc3F)[nH]c2c1	2.38% (inactive)
CC(=O)c1cc(C#N)c(N2CC(C)OC(C)C2)nc1C (stereo not given)	-0.422% (inactive)
CCOc1cc(-c2noc(CCCC(=O)NC3CCCCC3)n2)ccc1OC	-2.32% (inactive)
Cc1ccc(NC(=O)CSc2nc3c([nH]c4ccccc43)c(=O)n2-c2ccccc2)cc1Cl	-8.44% (inactive)
COc1ccc(CC(=O)N2CC(=O)Nc3ccc(Br)cc3C2c2ccc(F)cc2)cc1OC (stereo not given)	1.32% (inactive)
CC(C)(C)N1C(=O)[C@H]2[C@@H](c3ccc(Br)cc3)N3C(=O)N(c4cccc(Cl)c4)C(=O)[C@@]3(C)[C@H]2C1=O	-17.7% (inactive)
CCCC(=O)Nc1ccc2oc(-c3ccc(O)c(Br)c3)nc2c1	-6.2% (inactive)
COc1cc(NC(=O)c2nn(-c3ccc(C)cc3)c(=O)c3c2c2ccccc2n3C)cc(OC)c1OC	-20.1% (inactive)

Compound	activity change, negative = inhibition
O=C(NCc1ccc(Cl)cc1)c1cc2c(nc3sccn32)s1	-58.9% (active)
S=C(NCCc1ccccc1)NCC1CCCO1 (stereo not given)	5.26% (inactive)
NC(=O)C[C@@H]1NC(=O)CNC(=O)c2cc([N+](=O)[O-])cc(I)c2NCCC(C(N)=O)NC1=O (stereo not given in full)	-30.2% (active)
c1ccc(-c2csc(N3CCc4ccccc4C3)n2)cc1	4.74% (inactive)
CCCCCn1c(CCNC(=O)c2ccc(F)cc2)nc2ccccc21	-29.3% (inactive)
Cc1cc(O)c(C(c2ccccc2)N2CCN(c3ccccc3F)CC2)c(=O)n1Cc1ccco1 (stereo not given)	-28.1% (inactive)
CCCCOc1ccc(CN2C(=O)C(=O)c3cc(Br)cc(C)c32)cc1OC	-30.4% (active)
CC(C)CC(=O)NCC(c1ccc2c(c1)OCO2)N1CCN(c2ccc(F)cc2)CC1 (stereo not given)	19.3% (inactive)
O=C(OCc1cc(=O)n2ccsc2n1)C1(c2ccc(Cl)cc2)CC1	5.81% (inactive)
O=C(Nc1nncs1)c1cccc(S(=O)(=O)N2CCCCC2)c1	5.14% (inactive)
COc1cccc(CN2CCc3nc(SCC(=O)Nc4ccccc4)[nH]c(=O)c3C2)c1	3.64% (inactive)
COc1ccccc1C(=O)OCC(=O)NCCNC(=O)COC(=O)c1ccccc1OC	9.27% (inactive)
Cc1cccc(OCCSc2nc3ccccc3n2CC(=O)N2CCCCC2)c1C	-17.2% (inactive)
CCC(=O)N1CCc2cc(CNS(=O)(=O)c3ccc(Br)s3)ccc21	-7.89% (inactive)
Cc1ccc2nc(CN3CCN(S(=O)(=O)c4ccc(C)c(C)c4)CC3)oc2c1	-3.02% (inactive)
COc1ccc(C2SCCN2S(=O)(=O)c2ccccc2)cc1OC (stereo not given)	-1.77% (inactive)
COc1cccc(NC(=S)N(Cc2ccc(C)cc2)Cc2ccccn2)c1	-4.38% (inactive)
CCC(CC)c1nnc(NC(=O)C2=COCCO2)s1	-42.7% (active)
Cc1nn2c(=O)cc(COC(=O)CNC(=O)c3ccc(F)cc3)nc2s1	-1.13% (inactive)
Cc1c(Cl)cccc1NC(=O)C1CCCN(C(=O)c2cnn(-c3ccccc3)c2-n2cccc2)C1 (stereo not given)	7.6% (inactive)
Cc1ccc(NC(=O)CNCc2ccccn2)cc1S(=O)(=O)N(C)C	-15% (inactive)
CCOC(=O)c1ccc(NC(=O)c2ncn(-c3ccccc3)n2)cc1	-18.3% (inactive)
COc1ccc(F)cc1S(=O)(=O)N1CCCCC1	1.35% (inactive)
COc1ccc(N(CC(=O)NC2CCCCCCC2)S(=O)(=O)c2c(C)nn(C)c2C)cc1	-2.1% (inactive)

Compound	activity change, negative = inhibition
CC(=O)c1cc(C#N)c(N2CCCCC2)nc1C	-36.9% (active)
Clc1cccc(Cl)c1OCCOCCNCc1ccccc1	-39.7% (active)
Cc1c(CN2CC[C@@H](N3CCN(c4ccccn4)CC3)[C@H](O)C2)[nH]c2ccc(F)cc12	-30.2% (active)
CC1=C(C(=O)Nc2ccccc2Cl)C(c2cccs2)n2ncnc2N1 (stereo not given)	4.21% (inactive)
COc1ccc(CCNc2ncnc3c2cnn3-c2ccc(C)cc2)cc1	-63.8% (active)
CSc1nc(=O)c2c(n1C)NC(=O)CC2c1ccccc1OC(C)C (stereo not given)	2.77% (inactive)
O=C(c1cc(-c2ccc(O)cc2)on1)N1CCOCC1	-2.21% (inactive)
CN1CCN(S(=O)(=O)c2ccc(NC(=O)C3CCCO3)cc2)CC1 (stereo not given)	-2.7% (inactive)
Cc1ccc(Cl)cc1N(C)C(=O)Cn1nc(Cc2cccnc2)c2ccccc2c1=O	10.4% (inactive)
CCN(Cc1ccccc1)Cc1c(O)ccc2c(=O)c(-c3ccc(Cl)cc3Cl)coc12	-1.12% (inactive)
CCc1ccc(NC(=O)N2CCN(C(=O)c3nsc4ccccc34)CC2)cc1	-22.5% (inactive)
CCCNC(=O)c1ccc(N2CCC3(CC2)CC(c2cccc(Br)c2)=NO3)c(NC(=O)c2ccco2)c1	-2.71% (inactive)
CCc1ccc(-n2nc(C)c3c(C)cc(=O)n(CC(=O)Nc4ccc(F)cc4C)c32)cc1	-6.21% (inactive)
CCCCC(CCC(=O)Nc1ccc(C(=O)OCC)cc1)C(=O)O (stereo not given)	-5.38% (inactive)
Cc1ccc(NC(=S)N(CCN(C)C)Cc2cccs2)cc1C	-42.5% (active)
COc1ccc(CN2CCCC(C(=O)c3ccc(Cl)cc3)C2)cc1Cn1cncn1 (stereo not given)	-13.5% (inactive)
Cc1nc(SCCOc2ccc(Cl)cc2)[nH]c(=O)c1Cc1ccccc1	-8.51% (inactive)
CC(=O)c1ccc(NC(=O)c2nc(-c3ccc(C)cc3)n3c2CCCCC3)cc1	-2.03% (inactive)
O=C(Nc1ccc(F)cc1F)c1ccc2c(=O)n3c(nc2c1)CCCCC3	0.28% (inactive)
O=C1C(=O)N(CCCO)C(c2ccccc2)/C1=C(\O)c1ccc(Br)cc1 (stereo not given)	-7% (inactive)
O=C(/C=C/c1ccc(Cl)cc1)N1CCN(c2ccccc2[N+](=O)[O-])CC1	-7.39% (inactive)
CSc1nn(Cc2cccc(C)c2)c(N)c1S(=O)(=O)c1ccccc1	-16.3% (inactive)
COc1cc(OC)c(C(=O)NC2CC(C)(C)NC(C)(C)C2)cc1OC	-1.99% (inactive)
